Test results taken from PubChem BioAssay (NCATS).
“And” between values parts separate entries of the source, which are not always exact repeats. Equal values may be shown once. Inconclusive results are not listed. The source made the active and inactive calls. Unless noted, calls come from the whole dose curve; as a rule, active = well fitted curve in the direction sought with a large enough effect; inconclusive = small, poorly fitted or top-dose-only effect, or another doubt; inactive = no such curve, though single readings can be large; an effect the other way counts as inactive or inconclusive.

Experiments:
[1] = Confirmation and Secondary Assay for Modulators of Hemoglobin Beta Chain Splicing at IVS2 654 locus (AID 910);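 note: HeLa cells stably carrying EGFP split by mutant beta-globin IVS2-654 intron; % of control where 0% means no effect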
Summary of the method: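 HeLa cells stably expressing EGFP interrupted by β-globin IVS2-654 intron, seeded overnight in Opti-MEM/2% FCS, then treated 2 days at 37 °C. Restored splicing read as total peak GFP intensity per well by laser scanning cytometry (488 nm excitation, 500–520 nm emission); 500 nM antisense PNA as control.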

[2] = Confirmation and Secondary Assay for Modulators of Hemoglobin Beta Chain Splicing at IVS2 705 locus (AID 930);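 note: HeLa cells stably expressing the EGFP-705 splicing reporter; GFP fluorescence per well restored by corrected splicing of the IVS2-705 intron in EGFP; % of control where 0% means no effect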
Summary of the method: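 HeLa IVS2-705 EGFP reporter cells, 500/well, compound 2 d at 37C; correct splicing yields fluorescent EGFP. Control: 500 nM antisense PNA. Read-out: total peak GFP intensity.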

[3] = qHTS Assay for Lipid Storage Modulators (AID 1519; calls by dose curve; for activity change, negative = inhibition: % is set by controls: 0 for no effect and ±100 for the full control effect); conditions: Drosophila S3 cells, BODIPY lipid droplet/cell ratio, laser cytometry, cells loaded with oleic acid
Summary of the method: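 Cells seeded at 5,000 per well were treated with compounds over a concentration series and loaded with oleic acid (400 uM, as added). Lipid droplet fluorescence (488 nm excitation, 500-530 nm channel) was read by laser-scanning cytometry and normalized to 20 uM Triacsin C.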

[4] = molecular target: Tyrosyl-DNA phosphodiesterase 1 (Homo sapiens) (UniProt Q9NUW8); test: Confirmation Assay for Inhibitors of Tyrosyl-DNA Phosphodiesterase (TDP1) (AID 489007); conditions: recombinant human TDP1 enzymatic activity, dose-response; note: potency is the fitted concentration of half-maximal effect; nearly all actives have a fitted effect of over 40% in size
Summary of the method: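 Loss of AlphaScreen signal reports Tdp1 cleavage of a dual-labelled DNA substrate. Conditions: 1 nM E. coli-derived enzyme, 15 nM substrate, 15 min compound preincubation, 5 min reaction, 10 min bead incubation, all at room temperature.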

[5] = molecular target: Ubiquitin carboxyl-terminal hydrolase 1 (Homo sapiens) (UniProt O94782); test: Inhibitors of USP1/UAF1: Pilot qHTS (AID 504865);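 note: rhodamine fluorescence freed from ubiquitin-rhodamine substrate followed over time; top concentration of the series differs between compounds; % is set by controls: 0 for no effect and ±100 for the full control effect; nearly all actives have a fitted effect of over 35% in size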
Summary of the method: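 In 50mM HEPES pH 7.8 containing 0.5mM EDTA, 1mM TCEP, 0.1 mg/ml BSA and 0.01% Tween-20, 1nM USP1/UAF1 is exposed to compound for 15 min, then Ub-Rho (150nM final) is added and fluorescence is read over time.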

[6] = molecular target: Luciferin 4-monooxygenase (Photinus pyralis) (UniProt P08659); test: Biochemical firefly luciferase enzyme assay for NPC (AID 624030);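 note: purified P. pyralis luciferase at 10 nM with luciferin and ATP substrate; 0% = DMSO and -100% = full luciferase inhibition by PTC124 control; nearly all actives have a fitted effect of over 70% in size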
Summary of the method: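 Purified P. pyralis luciferase at 10 nM in 50 mM Tris Acetate (final), luminescence read within 5 minutes of enzyme addition to compounds. Activity normalised to PTC124 versus DMSO; concentration-response curves classed by r2, magnitude and activity.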

[7] = S16 Schwann cell viability assay (CellTiter-Glo assay) (AID 624031);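 note: native untransfected S16 rat Schwann cells; cellular ATP luminescence as a viability measure; plate controls were DMSO-treated cells for no effect and cell-free wells for full effect; nearly all actives have a fitted effect of over 70% in size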
Summary of the method: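 Following overnight culture in 10% FBS DMEM, parental S16 rat Schwann cells are dosed for 24 h at 37 °C. Viability is read as CellTiter-Glo luminescence and expressed as % activity relative to DMSO (0%) and no-cell wells.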

[8] = S16 Schwann cell PMP22 intronic element firefly luciferase assay (AID 624032);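 note: plate controls were DMSO for no effect and PTC124 positive control mean for full effect; nearly all actives have a fitted effect of over 30% in size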
Summary of the method: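 Rat S16 Schwann cells stably carrying firefly luciferase driven by a PMP22 intronic element, in 10% FBS, treated 24 h at 37 C. ONE-Glo luminescence normalized to PTC124 control and DMSO (0%); curves classed by r2, magnitude and activity.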

[9] = qHTS profiling for inhibitors of Plasmodium falciparum proliferation (AID 504749);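 note: 0% = DMSO vehicle and full inhibition = artemisinin control; nearly all actives have a fitted effect of over 60% in size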; conditions: P. falciparum in erythrocytes, SYBR Green DNA, 72 h, at 28.7 µM (top of the series)
Summary of the method: (§1)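 SYBR Green fluorescence (ex 485 nm, em 535 nm) reports parasite DNA after 72 h compound exposure of infected red cells at 0.3% parasitemia, 2.5% hematocrit; signal normalized to 0.29 uM artemisinin and vehicle wells.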

3D7 = test: as above; conditions: P. falciparum in erythrocytes, SYBR Green DNA, 72 h; series mostly up to 12.8 µM
Summary of the method: as §1

7G8 = test: as above; conditions: P. falciparum in erythrocytes, SYBR Green DNA, 72 h; series mostly up to 12.8 µM
Summary of the method: as §1

AA1029 = test: as above; conditions: P. falciparum in erythrocytes, SYBR Green DNA, 72 h; series mostly up to 12.8 µM
Summary of the method: as §1

AS120 = test: as above; conditions: P. falciparum in erythrocytes, SYBR Green DNA, 72 h; series mostly up to 28.7 µM
Summary of the method: as §1

ATS189 = test: as above; conditions: P. falciparum in erythrocytes, SYBR Green DNA, 72 h; series mostly up to 12.8 µM
Summary of the method: as §1

ATS95 = test: as above; conditions: P. falciparum in erythrocytes, SYBR Green DNA, 72 h; series mostly up to 12.8 µM
Summary of the method: as §1

C2A = test: as above; conditions: P. falciparum in erythrocytes, SYBR Green DNA, 72 h; series mostly up to 12.8 µM
Summary of the method: as §1

CP185 = test: as above; conditions: P. falciparum in erythrocytes, SYBR Green DNA, 72 h; series mostly up to 12.8 µM
Summary of the method: as §1

CP191 = test: as above; conditions: P. falciparum in erythrocytes, SYBR Green DNA, 72 h; series mostly up to 12.8 µM
Summary of the method: as §1

CP192 = test: as above; conditions: P. falciparum in erythrocytes, SYBR Green DNA, 72 h; series mostly up to 28.7 µM
Summary of the method: as §1

CP194 = test: as above; conditions: P. falciparum in erythrocytes, SYBR Green DNA, 72 h; series mostly up to 12.8 µM
Summary of the method: as §1

CP201 = test: as above; conditions: P. falciparum in erythrocytes, SYBR Green DNA, 72 h; series mostly up to 12.8 µM
Summary of the method: as §1

CP203 = test: as above; conditions: P. falciparum in erythrocytes, SYBR Green DNA, 72 h; series mostly up to 12.8 µM
Summary of the method: as §1

CP211 = test: as above; conditions: P. falciparum in erythrocytes, SYBR Green DNA, 72 h; series mostly up to 12.8 µM
Summary of the method: as §1

CP215 = test: as above; conditions: P. falciparum in erythrocytes, SYBR Green DNA, 72 h; series mostly up to 28.7 µM
Summary of the method: as §1

CP217 = test: as above; conditions: P. falciparum in erythrocytes, SYBR Green DNA, 72 h; series mostly up to 12.8 µM
Summary of the method: as §1

CP237 = test: as above; conditions: P. falciparum in erythrocytes, SYBR Green DNA, 72 h; series mostly up to 12.8 µM
Summary of the method: as §1

CP238 = test: as above; conditions: P. falciparum in erythrocytes, SYBR Green DNA, 72 h; series mostly up to 12.8 µM
Summary of the method: as §1

CP247 = test: as above; conditions: P. falciparum in erythrocytes, SYBR Green DNA, 72 h; series mostly up to 12.8 µM
Summary of the method: as §1

CP250 = test: as above; conditions: P. falciparum in erythrocytes, SYBR Green DNA, 72 h; series mostly up to 12.8 µM
Summary of the method: as §1

CP252 = test: as above; conditions: P. falciparum in erythrocytes, SYBR Green DNA, 72 h; series mostly up to 12.8 µM
Summary of the method: as §1

CP256 = test: as above; conditions: P. falciparum in erythrocytes, SYBR Green DNA, 72 h; series mostly up to 12.8 µM
Summary of the method: as §1

Chain of Tyrosyl-DNA phosphodiesterase 1 (Homo sapiens) (Q9NUW8 whole entry, looked up): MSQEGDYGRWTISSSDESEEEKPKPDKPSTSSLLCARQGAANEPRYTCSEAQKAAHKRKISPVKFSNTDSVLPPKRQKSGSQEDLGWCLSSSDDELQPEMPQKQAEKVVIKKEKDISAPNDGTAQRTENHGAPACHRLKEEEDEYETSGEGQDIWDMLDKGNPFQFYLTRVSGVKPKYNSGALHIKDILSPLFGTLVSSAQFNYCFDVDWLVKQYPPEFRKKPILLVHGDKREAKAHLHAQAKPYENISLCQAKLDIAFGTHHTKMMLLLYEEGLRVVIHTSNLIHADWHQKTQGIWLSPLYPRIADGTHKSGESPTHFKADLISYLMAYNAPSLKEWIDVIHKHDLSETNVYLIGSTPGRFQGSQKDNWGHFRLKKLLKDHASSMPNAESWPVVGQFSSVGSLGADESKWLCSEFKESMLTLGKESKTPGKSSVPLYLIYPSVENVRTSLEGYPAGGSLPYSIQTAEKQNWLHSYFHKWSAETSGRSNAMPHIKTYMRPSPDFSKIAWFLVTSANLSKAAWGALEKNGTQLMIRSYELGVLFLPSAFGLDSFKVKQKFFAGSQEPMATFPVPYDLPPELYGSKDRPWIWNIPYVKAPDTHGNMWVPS
Chain of Ubiquitin carboxyl-terminal hydrolase 1 (Homo sapiens) (O94782 whole entry, looked up): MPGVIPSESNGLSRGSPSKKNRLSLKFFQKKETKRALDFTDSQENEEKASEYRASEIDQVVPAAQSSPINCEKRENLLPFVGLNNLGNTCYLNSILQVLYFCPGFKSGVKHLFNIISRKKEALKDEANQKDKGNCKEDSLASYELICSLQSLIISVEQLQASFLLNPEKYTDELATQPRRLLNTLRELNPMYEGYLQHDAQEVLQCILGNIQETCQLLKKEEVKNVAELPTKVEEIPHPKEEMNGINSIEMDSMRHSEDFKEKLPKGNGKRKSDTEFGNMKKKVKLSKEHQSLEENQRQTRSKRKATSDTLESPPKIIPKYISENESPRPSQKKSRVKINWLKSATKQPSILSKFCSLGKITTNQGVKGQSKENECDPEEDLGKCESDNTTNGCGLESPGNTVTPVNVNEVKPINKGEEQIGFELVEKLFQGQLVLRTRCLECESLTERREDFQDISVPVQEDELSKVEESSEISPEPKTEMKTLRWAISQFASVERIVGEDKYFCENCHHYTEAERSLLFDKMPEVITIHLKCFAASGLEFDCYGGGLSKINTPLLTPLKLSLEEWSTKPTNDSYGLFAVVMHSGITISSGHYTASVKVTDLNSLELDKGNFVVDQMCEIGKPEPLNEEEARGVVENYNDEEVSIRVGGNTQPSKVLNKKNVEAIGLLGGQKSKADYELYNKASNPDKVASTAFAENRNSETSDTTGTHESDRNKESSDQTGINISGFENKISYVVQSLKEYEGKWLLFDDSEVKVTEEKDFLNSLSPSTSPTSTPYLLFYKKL
Chain of Luciferin 4-monooxygenase (Photinus pyralis) (P08659 whole entry, looked up): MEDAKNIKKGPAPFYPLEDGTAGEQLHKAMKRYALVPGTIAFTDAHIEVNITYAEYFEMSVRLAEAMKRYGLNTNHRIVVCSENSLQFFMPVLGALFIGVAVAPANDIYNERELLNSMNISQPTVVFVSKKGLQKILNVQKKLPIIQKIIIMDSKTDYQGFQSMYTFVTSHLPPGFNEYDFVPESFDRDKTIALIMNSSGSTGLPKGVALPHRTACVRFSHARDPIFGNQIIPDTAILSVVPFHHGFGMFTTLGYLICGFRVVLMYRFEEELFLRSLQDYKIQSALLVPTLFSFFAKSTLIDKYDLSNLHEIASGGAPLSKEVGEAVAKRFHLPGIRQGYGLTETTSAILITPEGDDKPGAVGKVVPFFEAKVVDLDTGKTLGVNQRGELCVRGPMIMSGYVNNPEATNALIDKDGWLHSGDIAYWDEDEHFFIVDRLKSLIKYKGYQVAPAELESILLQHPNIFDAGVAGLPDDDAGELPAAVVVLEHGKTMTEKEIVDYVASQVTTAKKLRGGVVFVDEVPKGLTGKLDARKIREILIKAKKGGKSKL

CO/N=C(/C(=O)NC1C(=O)N2C(C(=O)O)=C(CSc3nc(=O)c(O)nn3C)CSC12)c1csc(N)n1 (centres undefined)
7.61% and 7.25%: max response ([3]; measured here: cell count channel max response)
inactive: Potency [1] | outcome [2] | activity change, negative = inhibition ([3]; at 57.5 µM (top of the series)) 7.84% and 13.9% | Potency [5] | outcome [6] | Potency [7] | Potency [8] | activity, negative = inhibition ([9]; parasite line A) 11.8% | activity, negative = inhibition ([9]; parasite line B) 6.03% | Potency (3D7) | Potency (7G8) | Potency (AA1029) | Potency (AS120) | Potency (ATS189) | Potency (ATS95) | Potency (C2A) | Potency (CP185) | Potency (CP191) | Potency (CP192) | Potency (CP194) | Potency (CP201) | Potency (CP203) | Potency (CP211) | Potency (CP215) | Potency (CP217) | Potency (CP237) | Potency (CP238) | Potency (CP247) | Potency (CP250) | Potency (CP252) | Potency (CP256)
active: Potency [4] 1.78 µM and 12.6 µM
18.4% and 25.1%: max response ([3]; measured here: lipid channel max response)
